Reference: PubChem BioAssay AID1362 (SRMLSC, 2008)
The whole screen tested about 190,000 compounds, of which about 4,000 (2.1%) were called active. No stated cut-off is given here; in the data, active means inhibition above about 58%; inactive means the rest, inconclusive results apart; tested in S. cerevisiae. Shown is part of a subset that was picked to be rich in actives.

Assay: growth inhibition of WT strain, primary screen, mitochondrial fusion inhibitor project, WT and mutant strains, chemical genetic (AID 1362)
Conditions: mitochondrial fusion phenotypic screen, at 10 µM
[1] = WT strain, growth inhibition, stronger effect = higher value

In the case of `CO/N=C/c1ccc(N2CCN(C(=O)c3cccc(Cl)c3)CC2)c([N+](=O)[O-])c1`, the inhibition [1] is reported as 36.5% (inactive) and the inhibition (mutant strain inhibition) is reported as 22.2%.
For `CCCCn1c(=S)[nH]c2ccccc2c1=O`, the inhibition [1] was 4.59% (inactive) and the inhibition (mutant strain inhibition) was 8.61%.
For `CC(=O)Oc1ccccc1C1=NN(C(C)=O)C(c2ccccc2)C1` (stereo not given), the inhibition [1] was -8.11% (inactive) and the inhibition (mutant strain inhibition) was 7.28%.
For `O=C(COc1ccc(S(=O)(=O)N2CCCCC2)cc1)NCc1ccccn1`, the inhibition [1] was 14.7% (inactive) and the inhibition (mutant strain inhibition) was 2.79%.
For `Cc1c(Cl)cccc1NC(=S)N(Cc1ccccc1)Cc1cccnc1`, the inhibition [1] was 32.8% (inactive) and the inhibition (mutant strain inhibition) was 35.6%.
In the case of `O=C(CSc1nnc(Nc2ccccc2)s1)Nc1cccnc1Cl`, the inhibition [1] is reported as -3.41% (inactive) and the inhibition (mutant strain inhibition) is reported as -15.4%.
For `O=C(CC(O)(C(F)(F)F)C(F)(F)F)Nc1ccc(Cl)c(Cl)c1`, the inhibition [1] was 84.6% (inactive) and the inhibition (mutant strain inhibition) was 85.2%.
With `COn1c(-c2ccc(Cl)cc2Cl)nc2ncccc21` the inhibition [1] was 6.69% (inactive) and the inhibition (mutant strain inhibition) was 2.12%.
With `CC(=O)c1ccc(NC(=O)C(C)NCc2ccc(Cl)cc2)cc1` (stereo not given) the inhibition [1] was 26.3% (inactive) and the inhibition (mutant strain inhibition) was -21.6%.
In the case of `Oc1c(CN2CCN(c3ccc(F)cc3)CC2)cc(Cl)c2cccnc12`, the inhibition [1] is reported as -1.47% (inactive) and the inhibition (mutant strain inhibition) is reported as -25%.
In the case of `O=C(Nc1ccc(F)cc1)N1CCN(c2ccc(F)cc2)CC1`, the inhibition [1] is reported as -9.94% (inactive) and the inhibition (mutant strain inhibition) is reported as -0.68%.
With `CC(C)c1ccc(OCC(O)Cn2cnc3ccccc32)cc1` (stereo not given) the inhibition [1] was 95.7% (active) and the inhibition (mutant strain inhibition) was 0.12%.
With `CCOC(=O)c1ccc[n+](CC(=O)Nc2ccccc2OC(F)F)c1` the inhibition [1] was -21.9% (inactive) and the inhibition (mutant strain inhibition) was -5.87%.
With `Cc1ccc(-n2[nH]c(C)c(/C=N/N3C(=O)c4cccc5cccc(c45)C3=O)c2=O)cc1` the inhibition [1] was 13.3% (inactive) and the inhibition (mutant strain inhibition) was 13%.
In the case of `CC(C)c1nc(CNC(=O)CC2C(=O)NCCN2Cc2ccoc2)cs1` (stereo not given), the inhibition [1] is reported as 1.8% (inactive) and the inhibition (mutant strain inhibition) is reported as 0.76%.
In the case of `CC(NC(=S)Nc1ccc(OC(F)F)cc1)c1ccc(F)cc1` (stereo not given), the inhibition [1] is reported as 42.7% (inactive) and the inhibition (mutant strain inhibition) is reported as -13.6%.
For `COc1ccccc1CSc1nc2ccccc2[nH]1`, the inhibition [1] was -4.85% (inactive) and the inhibition (mutant strain inhibition) was -2.06%.
In the case of `CCCCc1nc(NCCN)c(C#N)c2c1CSC(C)(C)C2`, the inhibition [1] is reported as 85.3% (active) and the inhibition (mutant strain inhibition) is reported as 31.7%.
In the case of `Cc1nn(-c2ccc([N+](=O)[O-])cc2)c(N)c1-c1ccccc1`, the inhibition [1] is reported as 6.29% (inactive) and the inhibition (mutant strain inhibition) is reported as -26%.
With `Cc1nnc(SCC(=O)N2CCc3ccccc3C2)s1` the inhibition [1] was 3.58% (inactive) and the inhibition (mutant strain inhibition) was -9.75%.
For `CCc1ccccc1N1C(=O)C2C3CC(=O)C(c4ccccc43)C2C1=O` (stereo not given), the inhibition [1] was 5.26% (inactive) and the inhibition (mutant strain inhibition) was 3.48%.
With `CN(C)CCCNC(=S)NCc1ccc(Cl)cc1` the inhibition [1] was -0.46% (inactive) and the inhibition (mutant strain inhibition) was 2.88%.
With `CN1C(=O)C(CC(=O)Nc2ccccc2)S/C1=N/c1nccs1` (stereo not given) the inhibition [1] was -7.94% (inactive) and the inhibition (mutant strain inhibition) was 3.24%.
In the case of `CC(C)N(Cc1ccccc1)C(=O)COC(=O)c1cnccn1`, the inhibition [1] is reported as -8.68% (inactive) and the inhibition (mutant strain inhibition) is reported as -4.78%.
For `CN(C)C(=O)c1nc2ccc(Cl)cn2c1CN1CCN(c2ncccn2)CC1`, the inhibition [1] was -14.1% (inactive) and the inhibition (mutant strain inhibition) was -9.73%.
With `Cc1ccccc1NC(=O)c1ccccc1` the inhibition [1] was -1% (inactive) and the inhibition (mutant strain inhibition) was -29.4%.
For `Cc1cc(=O)[nH]c(SCC(N)=O)c1C#N`, the inhibition [1] was 59.8% (active) and the inhibition (mutant strain inhibition) was -65.4%.
For `Cc1cc(=O)oc(C)c1C(=O)NCc1ccc(F)cc1`, the inhibition [1] was -0.25% (inactive) and the inhibition (mutant strain inhibition) was 16.4%.
In the case of `c1ccc(-c2cn3c(n2)CCc2ccc4cccnc4c2-3)cc1`, the inhibition [1] is reported as 67.5% (active) and the inhibition (mutant strain inhibition) is reported as 4.75%.
For `COc1cc(Cl)c(C)cc1NC(=O)CSc1nnc(-c2ccco2)n1CC(C)C`, the inhibition [1] was 63.4% (active) and the inhibition (mutant strain inhibition) was 39.5%.
In the case of `NC1=NC2(CCCCC2)N(c2ccc(F)cc2F)C(N)=N1`, the inhibition [1] is reported as -0.71% (inactive) and the inhibition (mutant strain inhibition) is reported as -2.91%.
For `CCc1ccc(NC(=O)CSc2nnc(-c3cnccn3)n2Cc2ccco2)cc1`, the inhibition [1] was 6.65% (inactive) and the inhibition (mutant strain inhibition) was 10.6%.
For `Cc1nc2ccccc2cc1C(=O)N/N=C/c1ccc([N+](=O)[O-])cc1`, the inhibition [1] was 65.1% (active) and the inhibition (mutant strain inhibition) was 20.7%.
In the case of `COc1ccc(-c2nn(-c3ccccc3)cc2C(=O)Nc2nccs2)cc1OC`, the inhibition [1] is reported as 26.6% (inactive) and the inhibition (mutant strain inhibition) is reported as -2.08%.
In the case of `Cc1ccnc(NC(=O)CCC(=O)N(CC(=O)NCc2ccccc2)Cc2ccco2)c1`, the inhibition [1] is reported as -6.89% (inactive) and the inhibition (mutant strain inhibition) is reported as 16.9%.
For `O=C(NNS(=O)(=O)c1ccc(F)cc1)c1cnccn1`, the inhibition [1] was -14.2% (inactive) and the inhibition (mutant strain inhibition) was 8.1%.
With `O=C(c1cccnc1)N(c1cc2sc(=O)oc2c2ccccc12)S(=O)(=O)c1ccccc1` the inhibition [1] was 69% (active) and the inhibition (mutant strain inhibition) was 25.4%.
With `O=C(CSc1ncn[nH]1)NCc1ccc2c(c1)OCO2` the inhibition [1] was -7.65% (inactive) and the inhibition (mutant strain inhibition) was 6.4%.
With `OCCCC1CCCCN1Cc1nc(Cc2ccccc2Cl)no1` (stereo not given) the inhibition [1] was -11.6% (inactive) and the inhibition (mutant strain inhibition) was -5.21%.
In the case of `COc1cc(NC(=S)N2CCCC(C)C2)c(OC)cc1Cl` (stereo not given), the inhibition [1] is reported as -3.52% (inactive) and the inhibition (mutant strain inhibition) is reported as 1.38%.
For `CCCS(=O)(=O)N1CCC(CCOc2ccccc2)(C(=O)OCC)CC1`, the inhibition [1] was 5.25% (inactive) and the inhibition (mutant strain inhibition) was -7.89%.
For `Cc1nn(-c2ccccc2)c(Cl)c1/C=C/C(=O)c1ccc(O)cc1`, the inhibition [1] was -8.06% (inactive) and the inhibition (mutant strain inhibition) was 3.09%.
With `CC(C)(C)NC(=O)C(=O)NN=C1CCCCCCC1` the inhibition [1] was -0.12% (inactive) and the inhibition (mutant strain inhibition) was 9.74%.
With `COc1ccc(OC)c2c(N)c(C#N)c(C(F)(F)C(F)(F)F)nc12` the inhibition [1] was 61.3% (active) and the inhibition (mutant strain inhibition) was -8.43%.
For `CCN(CC)CC(=O)Nc1sc2c(c1C(=O)c1ccccc1C)CCC2`, the inhibition [1] was 56.7% (inactive) and the inhibition (mutant strain inhibition) was 9.28%.
In the case of `CCCn1nc(C(=O)N2CCCc3ccccc32)c2ccccc2c1=O`, the inhibition [1] is reported as 9.04% (inactive) and the inhibition (mutant strain inhibition) is reported as 8.88%.
For `Cc1ccc(NC(=O)CN2CCC(C(N)=O)CC2)cc1[N+](=O)[O-]`, the inhibition [1] was -8.61% (inactive) and the inhibition (mutant strain inhibition) was -3.52%.
In the case of `CCOC(=O)c1cnc(-n2nc(C)cc2C)nc1NNc1cc(C)nc(-c2ccccc2)n1`, the inhibition [1] is reported as 62.1% (active) and the inhibition (mutant strain inhibition) is reported as -11.2%.
For `CCC(C(=O)Nc1ccc2c(c1)OCCO2)c1ccccc1` (stereo not given), the inhibition [1] was -3.34% (inactive) and the inhibition (mutant strain inhibition) was -11.8%.
For `CC(=O)Nc1ccc(NC(=S)NC(=O)/C=C/c2ccccc2)cc1`, the inhibition [1] was -1.35% (inactive) and the inhibition (mutant strain inhibition) was -0.82%.
In the case of `O=S(=O)(c1ccc(-c2ccccc2)cc1)N1CCCC1`, the inhibition [1] is reported as -9.92% (inactive) and the inhibition (mutant strain inhibition) is reported as -14.9%.
For `O=C(Nc1ccc(Cl)cn1)c1ccc2c(c1)OCCO2`, the inhibition [1] was 27.3% (inactive) and the inhibition (mutant strain inhibition) was 29%.
With `CN(CCC#N)c1ncnc2scc(-c3ccccc3)c12` the inhibition [1] was 23.5% (inactive) and the inhibition (mutant strain inhibition) was 28.2%.
In the case of `COc1ccc(C2CC(c3cccs3)=NN2c2ccc(F)cc2)cc1OC` (stereo not given), the inhibition [1] is reported as 30.3% (inactive) and the inhibition (mutant strain inhibition) is reported as 11.7%.
With `Cc1ccc(NC(=O)CSc2nnc(-c3cnccn3)n2Cc2ccco2)cc1C` the inhibition [1] was -14.2% (inactive) and the inhibition (mutant strain inhibition) was -7.75%.
